From PubChem BioAssay AID488969 (Vanderbilt High Throughput Screening Facility, 2010)
Whole data set: some 110,000 compounds, median “z-score” near -0.1, cut for the highest 2% near 2. Many of the other results were omitted from the sample, so the highest values are more common in it than they were. Activity calls are given as the source filed them.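 The calls were made as follows: active = z-score in the third read window above 3 or below -3; inactive = the rest.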

Target: Metabotropic glutamate receptor 8 (Rattus norvegicus) (UniProt P70579)
Test: mGluR8 Gi/Go-coupled signaling modulation – cell-based, rat, thallium flux, HTS, primary screen (AID 488969)
Conditions: HEK293 rat mGluR8, GIRK (G protein-gated inwardly rectifying potassium channel) thallium flux, FluoZin2; at 10 µM; stronger effect = higher value; submaximal glutamate (EC20) added with thallium

Metabotropic glutamate receptor 8 (Rattus norvegicus), sequence (P70579 whole entry, looked up): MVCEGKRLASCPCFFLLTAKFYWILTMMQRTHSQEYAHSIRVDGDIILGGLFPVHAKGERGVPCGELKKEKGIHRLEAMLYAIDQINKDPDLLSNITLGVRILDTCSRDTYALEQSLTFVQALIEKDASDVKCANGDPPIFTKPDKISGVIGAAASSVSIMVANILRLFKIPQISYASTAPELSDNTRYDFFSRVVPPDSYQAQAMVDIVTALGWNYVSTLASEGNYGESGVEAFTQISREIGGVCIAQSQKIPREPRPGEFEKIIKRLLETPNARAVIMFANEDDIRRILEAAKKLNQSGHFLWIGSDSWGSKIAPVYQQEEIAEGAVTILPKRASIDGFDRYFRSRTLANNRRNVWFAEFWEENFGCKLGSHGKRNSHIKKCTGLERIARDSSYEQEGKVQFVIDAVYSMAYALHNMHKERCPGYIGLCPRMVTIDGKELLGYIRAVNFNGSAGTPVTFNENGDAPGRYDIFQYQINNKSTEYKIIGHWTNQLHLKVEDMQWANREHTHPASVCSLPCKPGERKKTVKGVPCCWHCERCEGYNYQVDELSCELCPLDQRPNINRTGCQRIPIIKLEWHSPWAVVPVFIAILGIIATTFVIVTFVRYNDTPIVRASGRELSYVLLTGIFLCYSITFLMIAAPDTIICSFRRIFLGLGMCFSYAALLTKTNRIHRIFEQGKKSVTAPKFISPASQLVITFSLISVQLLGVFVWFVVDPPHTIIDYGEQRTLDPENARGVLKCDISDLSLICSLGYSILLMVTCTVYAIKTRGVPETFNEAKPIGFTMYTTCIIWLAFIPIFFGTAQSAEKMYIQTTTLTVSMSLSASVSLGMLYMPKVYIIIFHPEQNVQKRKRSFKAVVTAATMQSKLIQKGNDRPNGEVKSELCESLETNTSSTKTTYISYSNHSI

| Structure (SMILES) | z-score |
| --- | --- |
| COc1nc(-c2ccccc2)ccc1-c1noc(-c2ccccc2F)n1 | 0.0977 |
| Cc1nn2c(-n3ccnc3C)c3c(nc2c1-c1ccccc1)CCC3 | -0.311 |
| Cc1cccc2sc(NC(=O)Cn3cccc3)nc12 | 13.9 (active) |
| COC(=O)c1oc2ccc(Br)cc2c1NC(=O)CN1CCN(C)CC1 | 2.22 |
| O=c1oc2ccccc2c(N2CCCC2)c1CN1CCCC1 | -0.557 |
| CCOn1c(=O)c(-c2ccc(Cl)cc2)[n+]([O-])c2ccccc21 | 0.119 |
| CN1CCN(C(=O)c2sc(=S)n(-c3ccccc3)c2N)CC1 | 11.1 (active) |
| COc1ccc(CNC(=O)c2c(C)nc3ccccn23)cc1 | -0.0334 |
| COc1nc(C#N)c(N2CCOCC2)o1 | -0.118 |
| CC(C)(C)OC(=O)COc1cc(O)c2c(=O)cc(-c3ccccc3)oc2c1 | 4.76 (active) |
| S=c1[nH]nc(-c2cc(-c3ccco3)[nH]n2)n1-c1ccccc1 | -0.141 |
| Nc1[nH]ncc1N=Nc1ccc(Cl)cc1 | -0.104 |
| O=C(Cn1cnc2c(nnn2-c2ccc(F)cc2)c1=O)NCc1ccco1 | -0.127 |
| COc1cc(OC)cc(C(=O)NNC(=O)NC2CCCCC2)c1 | -0.0486 |
| CC1(C)C2CC=C(/C=N/NC(=O)c3ccc(O)cc3)C1C2 (stereo not given) | -0.0642 |
| O=C1CCCCC(=O)c2ccccc2N1 | 2.21 |
| Cc1nn(-c2ccc(C(=O)O)cc2)c(C)c1Oc1ccccc1O | -0.318 |
| CCOC(=O)C(CCCCOc1cccc(CC)c1)C(=O)OCC | 3.18 (active) |
| CCN(CC)CCN1C(=O)c2oc3ccccc3c(=O)c2C1c1ccc(F)cc1 (stereo not given) | 4.39 (active) |
| C/C(N)=C(/C#N)C(=O)CSc1nnnn1-c1ccc(C)cc1 | 0.331 |
| CCOC(=O)c1sc(C)c(C(=O)NCC(C)(C)CN(C)C)c1N | 0.753 |
| Cc1ccccc1NC(=S)/C(=C(\[O-])c1ccc(C)c([N+](=O)[O-])c1)[n+]1ccccc1 | 0.013 |
| COc1ccc(C(=O)NCC(=O)NCC2COc3ccccc3O2)cc1 (stereo not given) | 1 |
| Fc1ccccc1NC(=S)NCCc1ccccc1 | 0.134 |
| Cc1cc(NC(=O)C2C3C(=O)N(Cc4ccc(Cl)cc4)C(C(=O)NCc4ccccc4)C34C=CC2(C)O4)no1 (stereo not given) | 0.193 |

| Structure (SMILES) | z-score |
| --- | --- |
| C=CCn1cc(/C=N/NC(=O)COc2cccc3cccnc23)c2ccccc21 | -0.515 |
| O=C(O)c1cccc(-n2cnnn2)c1 | -0.667 |
| Cc1cc(C(=O)CSc2n[nH]c(N)n2)c(C)n1-c1cc(F)ccc1F | 6.6 (active) |
| CN(C)S(=O)(=O)c1cccc(NC(=S)N/N=C/C(c2ccccc2)c2ccccc2)c1 | 0.384 |
| Cc1nc(NC2=NCN(CC3CCCO3)CN2)nc2ccccc12 (stereo not given) | 0.234 |
| CCOC(=O)C1=C(O)/C(=C\c2cccc(OC)c2)N=C1C | -0.194 |
| Cc1cccc(C(C)(C)C)c1OCCOCCN1CCCC1 | 0.391 |
| Cc1csc(NC(=O)C2CCCN(S(=O)(=O)c3cnc[nH]3)C2)n1 (stereo not given) | 0.36 |
| O=C(O)c1cc(NCc2ccccc2C(F)(F)F)ccc1N1CCOCC1 | -0.168 |
| CCOC(=O)C1CCCN(C(=O)c2cnn3c(C(F)(F)F)cc(-c4ccccc4)nc23)C1 (stereo not given) | -2.11 |
| O=c1cc(-c2cccs2)oc2ccc(Cl)cc12 | -0.565 |
| CCc1ccccc1N(C)C(=O)CCc1nc(-c2ccc(C)cc2)no1 | 2.44 |
| O=C(O)c1cccc(Nc2ncnc3c2cnn3-c2ccccc2)c1 | -1.14 |
| CC(=O)c1ccccc1NC(=O)COC(=O)c1ccccc1NC(=O)c1ccccc1 | 0.161 |
| Cc1cc(C)c(C)c(S(=O)(=O)NNC(=O)c2cccc(S(=O)(=O)N3CCOCC3)c2)c1C | -0.174 |
| O=C(CSc1nnc(-c2ccccc2)n1Cc1ccco1)Nc1ccc(S(=O)(=O)N2CCCC2)cc1 | -1.61 |
| O=C(NN1C(=O)C2C3C=CC(C4CC34)C2C1=O)c1ccc(Cl)cc1Cl (stereo not given) | -0.0308 |
| CCOc1ccc(C2/C(=C(/O)c3ccccc3)C(=O)C(=O)N2CCCN(C)C)cc1OC (stereo not given) | 0.188 |
| CCN(CC)C(=O)CSCc1cnn(-c2ccccc2)c1-n1cccc1 | 0.216 |
| CCn1c2ccccc2c2cc(/C=N/n3cnnc3)ccc21 | -1.04 |
| CCC(=C(c1ccc(OC)cc1)c1ccc(OC)cc1)c1cn(CC(O)CN2CCN(C)CC2)c2ccccc12 (stereo not given) | 2.63 |
| Cc1nn(CC(=O)NCc2cccc3ccccc23)c(=O)c2ccccc12 | -0.0519 |
| O=S(=O)(Nc1cccnc1)c1ccc2c(c1)OCCO2 | -0.833 |
| O=C(NCc1ccccc1)C(=O)Nc1nc(C23CC4CC(CC(C4)C2)C3)cs1 | 3.44 (active) |
| CC(=O)NCC(=O)N(c1ccccc1)C1(C(=O)NC2CCCCC2)CCCCC1 | 0.432 |

| Structure (SMILES) | z-score |
| --- | --- |
| O=C(NCc1cn(-c2ccccc2)nc1-c1ccccc1)c1cccc([N+](=O)[O-])c1 | -0.314 |
| CCn1c(SCc2nc3ccccc3c(=O)[nH]2)nc2ccccc2c1=O | -0.672 |
| Cc1nc2cc(-c3cccs3)[nH]n2c(=O)c1C | -0.15 |
| O=C(Nc1nnc(-c2cccs2)o1)c1ccco1 | -0.203 |
| Cc1ccc(-n2nc(-c3cccnc3)cc2C(=O)N2CCOCC2)c(C)c1 | 0.372 |
| O=C(c1cccs1)N1N=C(c2ccccc2)CC1c1ccccc1 (stereo not given) | -0.101 |
| COc1ccc(OC(C)C(=O)Nc2ccccc2C(F)(F)F)cc1 (stereo not given) | -0.114 |
| Cc1c(C(=O)N2CCOCC2)[nH]c2c1C(=O)CC(c1ccc(Cl)cc1)C2 (stereo not given) | -0.803 |
| O=C(O)C1C2C=CC(C3CC23)C1C(=O)NCCc1ccccc1 (stereo not given) | 0.335 |
| O=C(NC(=S)Nc1ccc(N2CCCC2)cc1)c1ccccc1[N+](=O)[O-] | 0.0592 |
| NC(N)=N/N=C/c1ccc(OCc2ccccc2)cc1 | 0.177 |
| Cc1nnc(SCC(=O)Nc2ccccc2N2CCOCC2)s1 | -0.0127 |
| Cc1cc(C)cc(OCC(=O)N2CCCCCC2)c1 | -0.242 |
| COc1ccc(CNC(=O)CCc2c(C)nc3ncnn3c2C)cc1 | 0.418 |
| O=C(COc1ccc(Br)cc1Br)NC(=S)N1CCCc2ccccc21 | 4.66 (active) |
| CCCCOC(=S)NC(=O)c1sc2ccccc2c1Cl | 17.3 (active) |
| O=C(COC(=O)Cn1cnc2ccccc2c1=O)Nc1ccc(Cl)c(C(F)(F)F)c1 | -0.01 |
| CCOc1cccc(-c2cc(-c3n[nH]c(=S)n3CC)c3ccccc3n2)c1 | 2.09 |
| O=C(NCCN1CCOCC1)C1CCC(=O)N1Cc1ccc(F)cc1 (stereo not given) | 0.194 |
| CSc1nc(Cc2ccc(Cl)cc2)nc2ccccc12 | 0.221 |
| O=C(Nc1ccc(SC(F)F)cc1)C12CCC(CC1)C2 | 3.38 (active) |
| O=C(COC(=O)c1ccccc1C(=O)c1ccccc1)NCCc1ccc(Cl)cc1Cl | -0.0656 |
| COC(=O)C(NC(=O)c1ccco1)(Nc1cc(C)ccn1)C(F)(F)F (stereo not given) | 0.329 |
| CN(C(=O)COC(=O)c1ccccc1SCC(=O)NC1CCCCCCC1)C1CCS(=O)(=O)C1 (stereo not given) | -0.32 |
| O=C(CCC(=O)OCC(=O)c1cccc([N+](=O)[O-])c1)Nc1cccc(Cl)c1Cl | -0.0921 |
